Paper PMC7862700, “An all-to-all approach to the identification of sequence-specific readers for epigenetic DNA modifications on cytosine”

Key:
Assay in all cases: DAPPL (digital affinity profiling via proximity ligation, sequencing); 10 mM Tris-HCl pH 7.5, 50 mM NaCl, 1 mM DTT, 4% glycerol, room temperature, 30 min; GST-TFs on glutathione beads, 16-mer random dsDNA library, 0.1% formaldehyde crosslink after washing; high values mean tight binding
FLI1 = molecular target: T1, FLI1 (Homo sapiens, UniProt Q01543 1-452); settings: protein: recombinant; tags: N-terminal GST; dsDNA, one strand shown
T1 sequence: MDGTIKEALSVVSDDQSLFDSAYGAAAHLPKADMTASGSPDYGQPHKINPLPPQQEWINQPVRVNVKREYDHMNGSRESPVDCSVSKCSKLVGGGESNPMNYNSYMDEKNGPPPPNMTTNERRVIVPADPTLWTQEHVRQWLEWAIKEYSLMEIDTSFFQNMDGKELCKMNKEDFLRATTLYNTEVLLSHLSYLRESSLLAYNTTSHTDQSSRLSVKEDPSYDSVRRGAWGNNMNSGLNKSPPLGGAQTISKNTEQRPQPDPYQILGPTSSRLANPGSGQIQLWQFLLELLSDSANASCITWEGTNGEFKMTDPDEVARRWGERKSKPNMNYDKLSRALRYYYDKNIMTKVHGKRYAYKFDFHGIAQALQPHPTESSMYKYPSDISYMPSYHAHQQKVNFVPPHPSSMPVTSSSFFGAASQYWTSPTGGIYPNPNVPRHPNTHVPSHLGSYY
In short: (§1)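 After expression in yeast as GST fusions, human transcription factors were bound to glutathione beads, DNA-barcoded and mixed with a tag-only sample. The pools were incubated with 200 nmole of a 16-mer random double-stranded DNA library in Tris/NaCl/DTT/glycerol buffer (30 min, room temperature), washed and crosslinked with 0.1% formaldehyde. Proximity ligation with BsaI/T4 ligase ran for 1 h at 37 °C, before PCR amplification and sequencing on an Illumina NextSeq500. Binding signal is a hexamer's read frequency for a factor divided by its frequency for the tag-only sample.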

ELK1 = molecular target: T2, ELK1 (Homo sapiens, UniProt P19419 1-428); settings: protein: recombinant; tags: N-terminal GST; dsDNA, one strand shown
T2 sequence: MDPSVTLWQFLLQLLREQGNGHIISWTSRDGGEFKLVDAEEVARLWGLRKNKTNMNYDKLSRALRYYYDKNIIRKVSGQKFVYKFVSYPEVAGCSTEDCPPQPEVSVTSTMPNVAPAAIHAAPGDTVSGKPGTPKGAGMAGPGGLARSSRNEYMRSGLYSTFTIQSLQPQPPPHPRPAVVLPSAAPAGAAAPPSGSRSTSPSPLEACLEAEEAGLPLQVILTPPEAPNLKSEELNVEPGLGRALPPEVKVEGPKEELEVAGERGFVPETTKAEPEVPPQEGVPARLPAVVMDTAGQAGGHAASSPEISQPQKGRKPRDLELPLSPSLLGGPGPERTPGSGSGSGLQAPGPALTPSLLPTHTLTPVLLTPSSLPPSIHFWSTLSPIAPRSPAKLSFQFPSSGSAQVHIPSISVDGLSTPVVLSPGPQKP
In short: as §1

GABPA = molecular target: T3, GABPA (Homo sapiens, UniProt Q06546 1-454); settings: protein: recombinant; tags: N-terminal GST; dsDNA, one strand shown
T3 sequence: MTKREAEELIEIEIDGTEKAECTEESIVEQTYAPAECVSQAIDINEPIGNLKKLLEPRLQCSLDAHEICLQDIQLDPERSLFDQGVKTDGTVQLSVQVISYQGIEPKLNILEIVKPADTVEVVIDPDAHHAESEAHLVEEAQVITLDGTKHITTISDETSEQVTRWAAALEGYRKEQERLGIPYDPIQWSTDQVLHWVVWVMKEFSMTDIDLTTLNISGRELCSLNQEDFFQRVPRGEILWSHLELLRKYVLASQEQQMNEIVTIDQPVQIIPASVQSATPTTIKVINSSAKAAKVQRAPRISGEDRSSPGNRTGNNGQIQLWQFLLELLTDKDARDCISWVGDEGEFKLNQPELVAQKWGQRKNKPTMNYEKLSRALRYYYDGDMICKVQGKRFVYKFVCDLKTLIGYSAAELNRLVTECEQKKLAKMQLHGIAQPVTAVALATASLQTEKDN
In short: as §1

ERG = molecular target: T4, ERG (Homo sapiens, UniProt P11308 1-479); settings: protein: recombinant; tags: N-terminal GST; dsDNA, one strand shown
T4 sequence: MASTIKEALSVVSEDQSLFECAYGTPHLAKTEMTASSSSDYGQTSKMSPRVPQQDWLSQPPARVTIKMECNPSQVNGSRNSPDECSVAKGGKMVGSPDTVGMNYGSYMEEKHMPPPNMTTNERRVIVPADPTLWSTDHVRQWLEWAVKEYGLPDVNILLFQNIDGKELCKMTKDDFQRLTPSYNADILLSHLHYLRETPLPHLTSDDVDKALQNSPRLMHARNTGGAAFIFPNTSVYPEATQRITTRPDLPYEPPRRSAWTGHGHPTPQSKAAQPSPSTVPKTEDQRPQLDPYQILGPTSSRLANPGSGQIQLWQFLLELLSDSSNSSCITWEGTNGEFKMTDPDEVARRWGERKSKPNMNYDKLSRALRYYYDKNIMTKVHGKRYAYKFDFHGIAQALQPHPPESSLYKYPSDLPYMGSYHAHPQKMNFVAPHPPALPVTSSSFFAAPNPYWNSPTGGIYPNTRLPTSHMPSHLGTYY
In short: as §1

ELF1 = ELF1 (Homo sapiens, UniProt P32519 1-619); settings: protein: recombinant; tags: N-terminal GST; dsDNA, one strand shown
In short: as §1

EHF = molecular target: T5, EHF (Homo sapiens, UniProt Q9NZC4 1-300); settings: protein: recombinant; tags: N-terminal GST; dsDNA, one strand shown
T5 sequence: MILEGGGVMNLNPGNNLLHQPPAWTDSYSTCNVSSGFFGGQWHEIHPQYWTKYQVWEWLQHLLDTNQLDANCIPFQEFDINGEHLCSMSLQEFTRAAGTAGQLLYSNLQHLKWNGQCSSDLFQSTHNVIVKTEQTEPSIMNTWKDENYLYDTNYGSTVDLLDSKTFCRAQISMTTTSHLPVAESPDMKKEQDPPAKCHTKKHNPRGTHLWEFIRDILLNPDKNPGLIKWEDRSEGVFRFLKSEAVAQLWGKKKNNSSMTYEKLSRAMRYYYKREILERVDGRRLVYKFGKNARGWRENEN
In short: as §1

SPI1 = SPI1 (Homo sapiens, UniProt P17947 1-270); settings: protein: recombinant; tags: N-terminal GST; dsDNA, one strand shown
In short: as §1

SPIB = SPIB (Homo sapiens, UniProt Q01892 1-262); settings: protein: recombinant; tags: N-terminal GST; dsDNA, one strand shown
In short: as §1

ELK3 = molecular target: T6, ELK3 (Homo sapiens, UniProt P41970 1-407); settings: protein: recombinant; tags: N-terminal GST; dsDNA, one strand shown
T6 sequence: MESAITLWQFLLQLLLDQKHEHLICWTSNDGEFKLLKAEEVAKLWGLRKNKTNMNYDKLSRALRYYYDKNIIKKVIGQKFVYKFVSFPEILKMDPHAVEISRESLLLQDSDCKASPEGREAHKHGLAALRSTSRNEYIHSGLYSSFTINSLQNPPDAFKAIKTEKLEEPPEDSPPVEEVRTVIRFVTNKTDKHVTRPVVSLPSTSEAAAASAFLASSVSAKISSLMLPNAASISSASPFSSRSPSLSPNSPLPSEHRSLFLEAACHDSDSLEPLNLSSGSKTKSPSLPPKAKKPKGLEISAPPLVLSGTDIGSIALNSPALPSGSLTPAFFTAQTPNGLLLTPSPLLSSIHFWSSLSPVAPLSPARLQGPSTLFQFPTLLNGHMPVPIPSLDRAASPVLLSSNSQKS
In short: as §1

FEV = molecular target: T7, FEV (Homo sapiens, UniProt Q99581 1-238); settings: protein: recombinant; tags: N-terminal GST; dsDNA, one strand shown
T7 sequence: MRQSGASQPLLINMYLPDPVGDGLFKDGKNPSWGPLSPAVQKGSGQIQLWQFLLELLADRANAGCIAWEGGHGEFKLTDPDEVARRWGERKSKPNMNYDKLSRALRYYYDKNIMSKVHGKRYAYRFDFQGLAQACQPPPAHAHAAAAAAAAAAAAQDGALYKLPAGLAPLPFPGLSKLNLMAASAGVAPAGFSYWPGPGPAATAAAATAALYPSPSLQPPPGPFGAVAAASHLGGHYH
In short: as §1

ETV5 = ETV5 (Homo sapiens, UniProt P41161 1-510); settings: protein: recombinant; tags: N-terminal GST; dsDNA, one strand shown
In short: as §1

HSF1 = HSF1 (Homo sapiens, UniProt Q00613 1-529); settings: protein: recombinant; tags: N-terminal GST; chain copies: 3; dsDNA, one strand shown
In short: as §1

SPIC = molecular target: T8, SPIC (Homo sapiens, UniProt Q8N5J4 1-248); settings: protein: recombinant; tags: N-terminal GST; dsDNA, one strand shown
T8 sequence: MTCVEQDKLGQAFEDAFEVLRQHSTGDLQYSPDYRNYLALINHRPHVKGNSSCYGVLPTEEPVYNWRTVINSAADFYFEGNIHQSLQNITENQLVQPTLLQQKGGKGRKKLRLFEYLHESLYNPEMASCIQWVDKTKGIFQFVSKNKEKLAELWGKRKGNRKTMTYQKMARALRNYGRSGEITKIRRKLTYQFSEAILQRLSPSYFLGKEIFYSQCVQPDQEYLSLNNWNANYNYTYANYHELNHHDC
In short: as §1

ELF4 = ELF4 (Homo sapiens, UniProt Q99607 1-663); settings: protein: recombinant; tags: N-terminal GST; dsDNA, one strand shown
In short: as §1

ELK4 = molecular target: T9, ELK4 (Homo sapiens, UniProt P28324-2 1-405); settings: protein: recombinant; tags: N-terminal GST; dsDNA, one strand shown
T9 sequence: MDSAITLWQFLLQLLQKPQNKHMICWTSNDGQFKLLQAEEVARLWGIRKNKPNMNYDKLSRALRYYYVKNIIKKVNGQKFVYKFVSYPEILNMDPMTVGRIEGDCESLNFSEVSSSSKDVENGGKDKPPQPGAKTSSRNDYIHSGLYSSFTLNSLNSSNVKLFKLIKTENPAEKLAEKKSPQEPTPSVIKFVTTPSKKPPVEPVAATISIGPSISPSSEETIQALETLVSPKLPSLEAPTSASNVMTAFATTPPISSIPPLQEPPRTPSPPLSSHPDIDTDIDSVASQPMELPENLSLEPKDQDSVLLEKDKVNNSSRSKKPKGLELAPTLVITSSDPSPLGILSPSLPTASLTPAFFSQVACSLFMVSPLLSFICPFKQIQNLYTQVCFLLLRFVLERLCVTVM
In short: as §1

ETV2 = molecular target: T10, ETV2 (Homo sapiens, UniProt O00321 1-342); settings: protein: recombinant; tags: N-terminal GST; dsDNA, one strand shown
T10 sequence: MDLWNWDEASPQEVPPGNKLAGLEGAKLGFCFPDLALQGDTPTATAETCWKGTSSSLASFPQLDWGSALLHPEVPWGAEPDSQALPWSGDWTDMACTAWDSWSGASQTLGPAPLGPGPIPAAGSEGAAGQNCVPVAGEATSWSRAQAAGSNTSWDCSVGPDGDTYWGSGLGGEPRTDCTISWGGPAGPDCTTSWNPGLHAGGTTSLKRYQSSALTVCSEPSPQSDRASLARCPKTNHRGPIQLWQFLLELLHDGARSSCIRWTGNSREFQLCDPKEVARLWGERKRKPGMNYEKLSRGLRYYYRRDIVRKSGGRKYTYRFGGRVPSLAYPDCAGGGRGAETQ
In short: as §1

ELF3 = molecular target: T11, ELF3 (Homo sapiens, UniProt P78545 1-371); settings: protein: recombinant; tags: N-terminal GST; dsDNA, one strand shown
T11 sequence: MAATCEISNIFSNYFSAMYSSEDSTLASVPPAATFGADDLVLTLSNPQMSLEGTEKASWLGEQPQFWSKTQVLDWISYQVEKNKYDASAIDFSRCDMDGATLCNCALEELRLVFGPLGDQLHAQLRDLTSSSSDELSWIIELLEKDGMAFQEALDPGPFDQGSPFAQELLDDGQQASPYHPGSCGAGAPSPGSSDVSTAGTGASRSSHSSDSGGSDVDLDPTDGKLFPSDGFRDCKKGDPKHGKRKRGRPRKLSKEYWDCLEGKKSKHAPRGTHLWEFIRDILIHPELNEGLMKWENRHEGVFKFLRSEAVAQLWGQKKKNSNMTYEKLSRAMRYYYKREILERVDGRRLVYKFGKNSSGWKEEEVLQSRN
In short: as §1

CRX = CRX (Homo sapiens, UniProt O43186 1-299); settings: protein: recombinant; tags: N-terminal GST; dsDNA, one strand shown
In short: as §1

ETV1 = ETV1 (Homo sapiens, UniProt P50549 1-477); settings: protein: recombinant; tags: N-terminal GST; dsDNA, one strand shown
In short: as §1

CRX, sequence (O43186 whole entry): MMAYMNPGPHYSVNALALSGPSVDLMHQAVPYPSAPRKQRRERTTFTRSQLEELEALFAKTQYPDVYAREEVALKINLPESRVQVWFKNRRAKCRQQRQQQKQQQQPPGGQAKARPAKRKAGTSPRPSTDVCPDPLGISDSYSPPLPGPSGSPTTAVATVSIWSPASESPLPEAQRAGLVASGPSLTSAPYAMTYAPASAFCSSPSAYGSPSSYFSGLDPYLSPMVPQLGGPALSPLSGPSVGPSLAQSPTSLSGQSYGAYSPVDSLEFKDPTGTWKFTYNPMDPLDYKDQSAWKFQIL
SPIB, sequence (Q01892 whole entry): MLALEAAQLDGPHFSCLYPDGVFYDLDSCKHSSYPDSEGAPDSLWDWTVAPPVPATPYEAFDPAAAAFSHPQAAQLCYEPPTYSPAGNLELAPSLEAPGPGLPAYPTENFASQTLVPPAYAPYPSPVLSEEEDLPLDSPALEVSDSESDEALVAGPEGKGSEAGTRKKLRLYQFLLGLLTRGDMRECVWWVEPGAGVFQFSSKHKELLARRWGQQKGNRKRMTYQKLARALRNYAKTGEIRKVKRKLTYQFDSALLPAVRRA
ELF1, sequence (P32519 whole entry): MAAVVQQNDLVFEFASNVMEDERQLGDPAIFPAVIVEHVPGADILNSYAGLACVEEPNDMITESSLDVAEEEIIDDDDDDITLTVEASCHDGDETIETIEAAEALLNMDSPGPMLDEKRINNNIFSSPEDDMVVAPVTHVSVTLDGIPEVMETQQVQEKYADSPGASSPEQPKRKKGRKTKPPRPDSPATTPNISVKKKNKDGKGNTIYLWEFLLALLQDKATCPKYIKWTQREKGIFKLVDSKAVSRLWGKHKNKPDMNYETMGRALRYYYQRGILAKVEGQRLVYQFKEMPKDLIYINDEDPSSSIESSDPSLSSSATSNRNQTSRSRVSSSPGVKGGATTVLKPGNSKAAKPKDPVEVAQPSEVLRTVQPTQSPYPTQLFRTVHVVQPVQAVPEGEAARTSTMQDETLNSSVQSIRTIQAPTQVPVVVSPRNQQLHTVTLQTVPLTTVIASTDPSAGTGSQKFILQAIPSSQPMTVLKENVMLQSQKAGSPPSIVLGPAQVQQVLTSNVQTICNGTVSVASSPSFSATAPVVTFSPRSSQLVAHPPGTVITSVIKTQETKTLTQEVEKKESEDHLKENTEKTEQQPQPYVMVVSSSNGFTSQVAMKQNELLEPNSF
HSF1, sequence (Q00613 whole entry): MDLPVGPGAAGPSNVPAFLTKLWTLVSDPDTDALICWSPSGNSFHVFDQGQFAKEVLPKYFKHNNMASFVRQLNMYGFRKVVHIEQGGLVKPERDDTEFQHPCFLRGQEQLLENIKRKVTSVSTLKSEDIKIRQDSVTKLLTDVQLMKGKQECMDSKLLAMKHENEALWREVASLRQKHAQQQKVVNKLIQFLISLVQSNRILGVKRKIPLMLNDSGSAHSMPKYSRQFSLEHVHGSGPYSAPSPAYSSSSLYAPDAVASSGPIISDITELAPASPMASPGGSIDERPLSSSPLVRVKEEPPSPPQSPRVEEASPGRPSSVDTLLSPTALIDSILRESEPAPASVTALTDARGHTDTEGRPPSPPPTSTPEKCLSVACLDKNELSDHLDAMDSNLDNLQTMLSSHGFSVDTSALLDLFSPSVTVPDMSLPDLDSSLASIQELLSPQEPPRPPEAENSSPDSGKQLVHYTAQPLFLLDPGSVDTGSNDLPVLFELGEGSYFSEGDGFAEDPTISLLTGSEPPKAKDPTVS
ELF4, sequence (Q99607 whole entry): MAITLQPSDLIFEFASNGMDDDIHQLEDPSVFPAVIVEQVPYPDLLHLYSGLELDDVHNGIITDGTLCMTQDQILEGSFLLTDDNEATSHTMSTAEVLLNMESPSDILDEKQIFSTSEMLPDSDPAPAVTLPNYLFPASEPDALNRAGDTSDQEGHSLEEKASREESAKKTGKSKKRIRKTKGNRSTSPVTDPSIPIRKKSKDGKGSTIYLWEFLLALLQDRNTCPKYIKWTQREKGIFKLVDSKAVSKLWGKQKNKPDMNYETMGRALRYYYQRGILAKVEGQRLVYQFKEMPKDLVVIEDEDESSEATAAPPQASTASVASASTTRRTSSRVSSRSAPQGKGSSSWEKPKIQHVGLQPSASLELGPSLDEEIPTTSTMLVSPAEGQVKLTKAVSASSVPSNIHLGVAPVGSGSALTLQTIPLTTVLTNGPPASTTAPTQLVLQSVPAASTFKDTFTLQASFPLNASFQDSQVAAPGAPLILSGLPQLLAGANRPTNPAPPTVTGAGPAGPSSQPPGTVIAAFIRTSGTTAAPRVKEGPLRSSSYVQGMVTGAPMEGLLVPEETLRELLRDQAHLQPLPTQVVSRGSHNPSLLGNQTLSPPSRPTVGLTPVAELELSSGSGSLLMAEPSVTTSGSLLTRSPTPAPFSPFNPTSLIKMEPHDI
ETV5, sequence (P41161 whole entry): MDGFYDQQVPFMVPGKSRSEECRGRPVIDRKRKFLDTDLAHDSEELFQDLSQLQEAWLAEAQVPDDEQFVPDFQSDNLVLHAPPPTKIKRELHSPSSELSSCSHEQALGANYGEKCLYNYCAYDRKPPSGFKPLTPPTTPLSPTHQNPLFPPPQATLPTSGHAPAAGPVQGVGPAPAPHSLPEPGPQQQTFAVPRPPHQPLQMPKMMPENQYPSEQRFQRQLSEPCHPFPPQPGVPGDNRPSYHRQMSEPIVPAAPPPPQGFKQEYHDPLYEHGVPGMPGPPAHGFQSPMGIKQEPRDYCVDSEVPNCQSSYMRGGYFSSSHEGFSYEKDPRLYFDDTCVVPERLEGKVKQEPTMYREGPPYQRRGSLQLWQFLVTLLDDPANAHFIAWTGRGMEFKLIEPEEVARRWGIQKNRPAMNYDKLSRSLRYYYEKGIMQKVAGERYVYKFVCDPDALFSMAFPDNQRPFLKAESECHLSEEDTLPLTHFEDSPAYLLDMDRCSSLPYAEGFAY
ETV1, sequence (P50549 whole entry): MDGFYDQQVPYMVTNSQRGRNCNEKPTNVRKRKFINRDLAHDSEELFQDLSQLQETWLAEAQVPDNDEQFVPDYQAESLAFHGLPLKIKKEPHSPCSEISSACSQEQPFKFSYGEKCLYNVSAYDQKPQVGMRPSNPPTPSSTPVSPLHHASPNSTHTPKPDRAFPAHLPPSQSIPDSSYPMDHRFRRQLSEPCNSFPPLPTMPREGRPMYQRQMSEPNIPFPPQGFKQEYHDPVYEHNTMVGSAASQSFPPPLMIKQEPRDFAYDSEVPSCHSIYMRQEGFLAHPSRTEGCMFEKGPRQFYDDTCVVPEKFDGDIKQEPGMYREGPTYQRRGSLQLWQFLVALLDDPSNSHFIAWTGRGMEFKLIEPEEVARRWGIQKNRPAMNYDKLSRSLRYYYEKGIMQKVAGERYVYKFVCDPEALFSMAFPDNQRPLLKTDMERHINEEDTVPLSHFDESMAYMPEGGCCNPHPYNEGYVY

CGAAAA
binding signal (FLI1): 1.07 fold enrichment (6-mer frequency, TF over GST control) | binding signal (ELK1): 1.07 fold enrichment (6-mer frequency, TF over GST control) | binding signal (GABPA): 1.17 fold enrichment (6-mer frequency, TF over GST control) | binding signal (ERG): 1.06 fold enrichment (6-mer frequency, TF over GST control) | binding signal (ELF1): 1.05 fold enrichment (6-mer frequency, TF over GST control) | binding signal (EHF): 1.14 fold enrichment (6-mer frequency, TF over GST control) | binding signal (SPI1): 1.1 fold enrichment (6-mer frequency, TF over GST control) | binding signal (SPIB): 1.04 fold enrichment (6-mer frequency, TF over GST control) | binding signal (ELK3): 1.01 fold enrichment (6-mer frequency, TF over GST control) | binding signal (FEV): 1.04 fold enrichment (6-mer frequency, TF over GST control) | binding signal (ETV5): 1.13 fold enrichment (6-mer frequency, TF over GST control) | binding signal (HSF1): 1.85 fold enrichment (6-mer frequency, TF over GST control) | binding signal (SPIC): 1.07 fold enrichment (6-mer frequency, TF over GST control) | binding signal (ELF4): 1.11 fold enrichment (6-mer frequency, TF over GST control) | binding signal (ELK4): 1.12 fold enrichment (6-mer frequency, TF over GST control) | binding signal (ETV2): 1.04 fold enrichment (6-mer frequency, TF over GST control) | binding signal (ELF3): 1.01 fold enrichment (6-mer frequency, TF over GST control) | binding signal (CRX): 1.12 fold enrichment (6-mer frequency, TF over GST control) | binding signal (ETV1): 1.06 fold enrichment (6-mer frequency, TF over GST control)
